In PubChem BioAssay (NCATS) one finds Potency, outcome and activation data, which are given here for three compounds.

The target in experiment [1] is Rap guanine nucleotide exchange factor 3 (Homo sapiens) (UniProt O95398). Description: Counterscreen qHTS for antagonist of cAMP-regulated guanine nucleotide exchange factor 3 (EPAC1) (AID 1645888).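 Note: fluorescence loss as bound BODIPY-GDP is released from Rap1B; % of control where 0% means no effect.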 In short, it runs like this:
(§1)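 Rap1B-BODIPY-GDP 250 nM + GDP 50 uM; cpds 7-pt, final 9.74 nM–152 uM (activator mode) or from 7.32 nM upwards (inhibitor mode); RT; FI 480/540 nm at 5 and 30 min, then ± cAMP, reread.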

Experiment [2] deals with DNA repair nuclease/redox regulator APEX1 (Homo sapiens) (UniProt P27695). Description: qHTS Validation Assay for Inhibitors of the Human Apurinic/apyrimidinic Endonuclease 1 (APE1) (AID 1705;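 note: TAMRA fluorescence gain over two minutes as APE1 cuts a quenched THF abasic duplex; series mostly up to about 57 µM; % is set by controls: 0 for no effect and ±100 for the full control effect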). The essentials: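 qHTS, 1536-well. APE1 + cpd 15 min RT → 50 nM TAMRA/BHQ-2 THF-abasic dsDNA substrate → kinetic fluorescence, 3 reads/60 s; delta(read3−read1) = reaction progress. No-enzyme buffer = negative control.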
Chain of DNA repair nuclease/redox regulator APEX1 (Homo sapiens) (P27695 whole entry, looked up): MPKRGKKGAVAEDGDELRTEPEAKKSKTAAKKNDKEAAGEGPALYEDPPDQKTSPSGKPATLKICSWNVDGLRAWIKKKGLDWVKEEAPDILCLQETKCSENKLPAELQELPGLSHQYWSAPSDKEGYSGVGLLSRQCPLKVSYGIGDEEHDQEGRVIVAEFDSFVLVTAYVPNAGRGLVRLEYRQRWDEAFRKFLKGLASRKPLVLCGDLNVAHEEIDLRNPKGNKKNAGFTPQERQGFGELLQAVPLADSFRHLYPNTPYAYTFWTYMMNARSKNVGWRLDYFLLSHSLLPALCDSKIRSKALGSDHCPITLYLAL
On the technique in general: qHTS replaces the single test concentration by a dilution series.

Experiment [3] is described as follows: Counterscreen for APE1 Inhibitors: Fluorescent Dye Displacement Validation Assay (AID 1707).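 Note: plate controls were ThO with dsDNA and no compound for no effect and ThO without dsDNA for full effect.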 The essentials: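 Counterscreen flags promiscuous DNA binders: compounds displacing ThO from duplex DNA (abasic THF site, 50 nM) reduce 540 nm emission (480 nm excitation). ThO 250 nM final; Tris-HCl pH 7.5 with NaCl, MgCl2 and Tween-20.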
The nature of experiment [4]: qHTS for differential inhibitors of proliferation of Plasmodium falciparum line 7G8 (AID 1815).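 Note: potency is the fitted concentration of half-maximal effect; parasite growth measured after three days of incubation.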
Experiment [5] can be described thus: qHTS for differential inhibitors of proliferation of Plasmodium falciparum line GB4 (AID 1816).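 Note: potency is the fitted concentration of half-maximal effect; parasite growth measured after 72 h incubation.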 The following applies: Potency: Plasmodium falciparum GB4 proliferation inhibition.
The nature of experiment [6]: qHTS for differential inhibitors of proliferation of Plasmodium falciparum line 3D7 (AID 1876). Note: potency is the fitted concentration of half-maximal effect.
Experiment [7] in a line: qHTS for differential inhibitors of proliferation of Plasmodium falciparum line D10 (AID 1877).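 Note: potency is the fitted concentration of half-maximal effect; parasites grown with compound for 72 h before DNA staining.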
A short description of experiment [8]: qHTS for differential inhibitors of proliferation of Plasmodium falciparum line Dd2 (AID 1882). Note: potency is the fitted concentration of half-maximal effect; nearly all actives have a fitted effect of over 65% in size. The following applies: Potency: Plasmodium falciparum Dd2 proliferation inhibition. The essentials: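 SYBR Green DNA fluorescence (ex 485, em 535 nm) after overnight lysis quantifies parasite growth; compound exposure lasted 72 h at 37 C on infected red cells at 2.5% hematocrit, 0.3% parasitemia (final). Artemisinin 0.29 uM and vehicle wells define normalization.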

The nature of experiment [9]: qHTS for differential inhibitors of proliferation of Plasmodium falciparum line W2 (AID 1883).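 Note: potency is the fitted concentration of half-maximal effect; parasites grown with compound for 72 h before lysis and staining.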 The following applies: Potency: Plasmodium falciparum W2 proliferation inhibition.
Experiment [10] is described as follows: qHTS for differential inhibitors of proliferation of Plasmodium falciparum line HB3 (AID 1886).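 Note: potency is the fitted concentration of half-maximal effect; parasites grown with compound for 72 h before SYBR Green readout.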 The following applies: Potency: Plasmodium falciparum HB3 proliferation inhibition.
Experiment [11] addresses Ferritin light chain (Equus caballus) (UniProt P02791). Description: qHTS Validation Assay for Identification of Novel General Anesthetics (AID 2323). Note: series mostly up to about 77 µM; % is set by controls: 0 for no effect and ±100 for the full control effect. The essentials: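 Fluorescence at 535 nm (excitation 380 nm) reported loss of 1-AMA binding to horse-spleen apoferritin (10 uM) in PBS with 50% saturated 1-aminoanthracene, after 10 min room-temperature incubation with compound; values from Hill fits of normalized response.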

In experiment [12] the target is ATP-dependent DNA helicase Q1 (Homo sapiens) (UniProt P46063). Description: qHTS Validation Assay for Inhibitors of RecQ-Like Dna Helicase 1 (RECQ1) (AID 2353).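 Note: plate controls were DMSO vehicle for no effect and enzyme-free control for full effect.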 The essentials: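 RECQ1T1 50 nM; forked duplex (20 bp + 30-nt ss tails) 200 nM, ATP 2 mM final; pH 8.0, 2 mM MgCl2, 2.5 ug/ml poly(dI-dC); 15 min compound preincubation; discontinuous kinetic read over 2 h at RT.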

Experiment [13] in a line: Validation screen for small molecules that induce DNA re-replication in MCF 10A normal breast cells (AID 463097). Note: potency is the fitted concentration of half-maximal effect; nearly all actives have a fitted effect of over 60% in size. In short, it runs like this: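 Image-based qHTS: normal breast cells are incubated with compound for 48 hr, stained with Hoechst, and scanned for total nuclear fluorescence. Compounds raising the fraction of nuclei with elevated DNA content count as re-replication inducers.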

Experiment [14] in a line: Quantitative high throughput screen for delayed death inhibitors of the malarial parasite plastid, 96 hour incubation (AID 488745). Note: potency is the fitted concentration of half-maximal effect; nearly all actives have a fitted effect of over 70% in size. In short, it runs like this: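 Readout is firefly luciferase luminescence from an integrated reporter in P. falciparum; lower signal marks inhibited growth. Cultures at 2% hematocrit and 0.1% parasitemia were treated with compound across two generations (96 h, 37 C, 5% CO2).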

Experiment [15] is described as follows: Quantitative high throughput screen for delayed death inhibitors of the malarial parasite plastid, 48 hour incubation (AID 488752). Note: potency is the fitted concentration of half-maximal effect; nearly all actives have a fitted effect of over 65% in size. The essentials: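 First, compound was pinned into RPMI 1640 medium containing 0.5% Albumax. Next, reporter-parasite-infected erythrocytes were added to 2% hematocrit and 0.1% parasitemia. After 48 h at 37 C under 5% CO2, luciferase detection reagent was added and luminescence read.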

Experiment [16] deals with M-phase phosphoprotein 8 (Homo sapiens) (UniProt Q99549). Description: qHTS Validation Assay for Inhibitors for MPP8 Chromodomain Interactions with Methylated Histone Tails (AID 488949). Note: potency is the fitted concentration of half-maximal effect; nearly all actives have a fitted effect of over 55% in size. In short, it runs like this: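 50 nM MPP8 + 50 nM b-H3K9me3 peptide, PBS pH 7.4/0.01% Tween-20, 30 min RT; + cpd 30 min RT; + AlphaScreen donor/Ni-chelate acceptor beads 10 ug/mL final, 30 min dark; luminescence read.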
Chain of M-phase phosphoprotein 8 (Homo sapiens) (Q99549 whole entry, looked up): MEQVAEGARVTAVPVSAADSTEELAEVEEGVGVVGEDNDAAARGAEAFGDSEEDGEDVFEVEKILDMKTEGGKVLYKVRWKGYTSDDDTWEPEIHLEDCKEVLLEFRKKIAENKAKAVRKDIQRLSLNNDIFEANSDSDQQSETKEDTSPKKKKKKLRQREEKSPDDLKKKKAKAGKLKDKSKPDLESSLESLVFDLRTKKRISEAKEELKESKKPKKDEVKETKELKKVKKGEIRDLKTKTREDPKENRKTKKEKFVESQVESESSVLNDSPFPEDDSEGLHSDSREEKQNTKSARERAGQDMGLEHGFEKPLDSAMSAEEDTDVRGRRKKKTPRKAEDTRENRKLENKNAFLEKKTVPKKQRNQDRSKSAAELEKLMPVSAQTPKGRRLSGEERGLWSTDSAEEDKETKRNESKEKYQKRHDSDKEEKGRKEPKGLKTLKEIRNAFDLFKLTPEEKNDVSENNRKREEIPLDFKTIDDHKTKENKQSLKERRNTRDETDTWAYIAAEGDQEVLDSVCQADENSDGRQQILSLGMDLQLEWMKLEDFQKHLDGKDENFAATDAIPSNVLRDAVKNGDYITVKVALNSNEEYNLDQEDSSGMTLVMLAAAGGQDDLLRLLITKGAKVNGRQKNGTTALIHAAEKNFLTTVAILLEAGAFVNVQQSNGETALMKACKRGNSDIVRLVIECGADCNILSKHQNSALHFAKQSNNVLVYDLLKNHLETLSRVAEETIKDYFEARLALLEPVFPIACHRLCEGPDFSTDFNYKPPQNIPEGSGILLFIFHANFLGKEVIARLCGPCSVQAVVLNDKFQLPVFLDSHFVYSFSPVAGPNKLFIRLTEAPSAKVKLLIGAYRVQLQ

For experiment [17], the target named is Transient receptor potential cation channel subfamily V member 1 (Homo sapiens) (UniProt Q8NER1). Description: HTS Assay for Compounds that Act as Enhancers of the Vanilloid Receptor 1 (AID 488979). Note: 0% is about no effect. The essentials: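 Calcium influx kinetics via Fluo-8 (480/520 nm) in TRPV1-expressing cells, 2000/well cultured overnight at 35.5C. Compound-alone read 3 min (agonist phase), followed by EC20 capsaicin challenge for 2 min (enhancer phase).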
Chain of Transient receptor potential cation channel subfamily V member 1 (Homo sapiens) (Q8NER1 whole entry, looked up): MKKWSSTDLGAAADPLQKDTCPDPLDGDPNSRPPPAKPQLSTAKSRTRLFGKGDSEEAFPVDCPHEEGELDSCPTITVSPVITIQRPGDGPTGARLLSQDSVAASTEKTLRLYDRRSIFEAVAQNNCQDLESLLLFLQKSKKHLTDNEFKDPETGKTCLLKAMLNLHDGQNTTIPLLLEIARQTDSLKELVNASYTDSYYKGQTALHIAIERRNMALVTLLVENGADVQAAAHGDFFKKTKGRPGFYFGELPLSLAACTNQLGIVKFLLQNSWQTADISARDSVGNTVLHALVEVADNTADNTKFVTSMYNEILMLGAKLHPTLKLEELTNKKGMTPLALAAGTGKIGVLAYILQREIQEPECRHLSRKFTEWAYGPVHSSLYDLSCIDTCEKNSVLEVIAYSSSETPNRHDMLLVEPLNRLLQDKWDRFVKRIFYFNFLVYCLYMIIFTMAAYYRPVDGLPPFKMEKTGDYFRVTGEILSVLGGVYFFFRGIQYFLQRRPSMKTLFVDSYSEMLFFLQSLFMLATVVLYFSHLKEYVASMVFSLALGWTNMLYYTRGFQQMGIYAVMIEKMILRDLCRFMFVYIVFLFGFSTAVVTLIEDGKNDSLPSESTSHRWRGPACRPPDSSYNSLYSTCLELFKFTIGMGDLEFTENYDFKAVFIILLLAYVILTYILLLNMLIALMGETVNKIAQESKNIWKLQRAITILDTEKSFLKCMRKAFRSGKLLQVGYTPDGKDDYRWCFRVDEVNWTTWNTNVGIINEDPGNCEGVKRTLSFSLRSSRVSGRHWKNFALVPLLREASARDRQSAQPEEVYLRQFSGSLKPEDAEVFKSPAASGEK

Experiment [18] deals with Thyrotropin receptor (Homo sapiens) (UniProt P16473). Description: qHTS Assay for Antagonists of the Thyroid Stimulating Hormone Receptor (AID 488980). Note: series mostly up to about 58 µM; 0% is about no effect. The essentials:
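Readout is cAMP by HTRF competition between cellular cAMP and cAMP-d2 for a cryptate-labelled antibody. Antagonism was assessed in TSHR-transfected HEK293 cells stimulated with 4 nM TSH (EC80, final) in the presence of RO 20-1724.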

The target in experiment [19] is Thyrotropin-releasing hormone receptor (Homo sapiens) (UniProt P34981). Description: qHTS for Small Molecule Agonists and Allosteric Enhancers of Human TRH Receptor: Validation Screen for Agonists (AID 493127;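 active = calcium activation more than 3 SD above the typical response in the agonist read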;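 note: intracellular calcium rise by fluo-8 fluorescence before TRH EC20 addition; 0% is about no effect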). The following applies: TRH receptor agonist cell assay; at 2 µM; stronger effect = higher value. In short, it runs like this: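 Compounds are added by online pintool to dye-loaded TRHR cells while fluorescence is recorded every second. A rise in calcium signal during the agonist read marks activation; a later 10 nM TRH addition (EC20) serves the separate enhancer mode.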
Chain of Thyrotropin-releasing hormone receptor (Homo sapiens) (P34981 whole entry, looked up): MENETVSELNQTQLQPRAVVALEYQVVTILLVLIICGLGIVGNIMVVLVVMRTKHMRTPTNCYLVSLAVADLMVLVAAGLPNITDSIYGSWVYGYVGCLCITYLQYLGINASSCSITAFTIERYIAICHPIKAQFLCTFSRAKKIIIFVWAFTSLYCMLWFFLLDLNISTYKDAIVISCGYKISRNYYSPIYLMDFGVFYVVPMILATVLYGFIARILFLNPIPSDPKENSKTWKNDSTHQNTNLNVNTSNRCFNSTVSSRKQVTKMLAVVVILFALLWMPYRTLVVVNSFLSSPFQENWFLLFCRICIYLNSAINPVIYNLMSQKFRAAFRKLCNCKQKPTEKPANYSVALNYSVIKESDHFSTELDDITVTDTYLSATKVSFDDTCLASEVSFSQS

Experiment [20] deals with Galactokinase (Homo sapiens) (UniProt P51570). Description: qHTS Validation Assay for Inhibitors of Human Galactokinase (GALK) (AID 493189). Note: 0% is about no effect. In short, it runs like this: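 5 nM GALK / 100 uM galactose / 35 uM ATP, 20 mM HEPES pH8.0, 5 mM MgCl2, 60 mM NaCl, 1 mM DTT, 0.01% BSA (final). RT 1 h; Kinase-Glo Plus luminescence.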
Chain of Galactokinase (Homo sapiens) (P51570 whole entry, looked up): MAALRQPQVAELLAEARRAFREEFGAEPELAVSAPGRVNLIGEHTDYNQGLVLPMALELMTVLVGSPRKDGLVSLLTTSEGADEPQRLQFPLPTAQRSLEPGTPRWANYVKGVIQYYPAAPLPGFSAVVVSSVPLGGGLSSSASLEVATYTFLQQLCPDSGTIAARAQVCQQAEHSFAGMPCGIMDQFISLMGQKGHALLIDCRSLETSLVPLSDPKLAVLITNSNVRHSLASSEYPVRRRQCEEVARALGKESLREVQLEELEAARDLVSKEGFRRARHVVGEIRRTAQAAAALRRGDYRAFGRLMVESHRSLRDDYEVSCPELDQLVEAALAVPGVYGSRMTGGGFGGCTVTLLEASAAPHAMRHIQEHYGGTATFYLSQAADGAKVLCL
Experiment [21] concerns the target Voltage-gated inwardly rectifying potassium channel KCNH2 (Homo sapiens) (UniProt Q12809). Description: qHTS Assay for Small Molecule Inhibitors of the Human hERG Channel Activity (AID 588834).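 Note: potency is the fitted concentration of half-maximal effect; lower thallium flux fluorescence means stronger hERG block; nearly all actives have a fitted effect of over 50% in size.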 In short, it runs like this: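 Step 1: BacMam hERG transduction of U2OS, 4 hrs RT. Step 2: overnight 37 °C, plate 2000 cells/well, 4 hr. Step 3: FluxOR load, compound 10 min, stimulate, read fluorescence.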

Experiment [22] has as its target Rap guanine nucleotide exchange factor 3 (Homo sapiens) (UniProt O95398). Description: Counterscreen qHTS for agonist of cAMP-regulated guanine nucleotide exchange factor 3 (EPAC1) (AID 1645889). Note: % of control where 0% means no effect; nearly all actives have a fitted effect of over 40% in size. The essentials: as §1

A number with no mark means an inactive call. Records with an inconclusive call do not appear. Calls of active or inactive are those of the source. Unless noted, calls come from the whole dose curve; as a rule, active = well fitted curve in the direction sought with a large enough effect; inconclusive = small, poorly fitted or top-dose-only effect, or another doubt; inactive = no such curve, though single readings can be large; an effect the other way counts as inactive or inconclusive.

Chain of Rap guanine nucleotide exchange factor 3 (Homo sapiens) (O95398 whole entry, looked up): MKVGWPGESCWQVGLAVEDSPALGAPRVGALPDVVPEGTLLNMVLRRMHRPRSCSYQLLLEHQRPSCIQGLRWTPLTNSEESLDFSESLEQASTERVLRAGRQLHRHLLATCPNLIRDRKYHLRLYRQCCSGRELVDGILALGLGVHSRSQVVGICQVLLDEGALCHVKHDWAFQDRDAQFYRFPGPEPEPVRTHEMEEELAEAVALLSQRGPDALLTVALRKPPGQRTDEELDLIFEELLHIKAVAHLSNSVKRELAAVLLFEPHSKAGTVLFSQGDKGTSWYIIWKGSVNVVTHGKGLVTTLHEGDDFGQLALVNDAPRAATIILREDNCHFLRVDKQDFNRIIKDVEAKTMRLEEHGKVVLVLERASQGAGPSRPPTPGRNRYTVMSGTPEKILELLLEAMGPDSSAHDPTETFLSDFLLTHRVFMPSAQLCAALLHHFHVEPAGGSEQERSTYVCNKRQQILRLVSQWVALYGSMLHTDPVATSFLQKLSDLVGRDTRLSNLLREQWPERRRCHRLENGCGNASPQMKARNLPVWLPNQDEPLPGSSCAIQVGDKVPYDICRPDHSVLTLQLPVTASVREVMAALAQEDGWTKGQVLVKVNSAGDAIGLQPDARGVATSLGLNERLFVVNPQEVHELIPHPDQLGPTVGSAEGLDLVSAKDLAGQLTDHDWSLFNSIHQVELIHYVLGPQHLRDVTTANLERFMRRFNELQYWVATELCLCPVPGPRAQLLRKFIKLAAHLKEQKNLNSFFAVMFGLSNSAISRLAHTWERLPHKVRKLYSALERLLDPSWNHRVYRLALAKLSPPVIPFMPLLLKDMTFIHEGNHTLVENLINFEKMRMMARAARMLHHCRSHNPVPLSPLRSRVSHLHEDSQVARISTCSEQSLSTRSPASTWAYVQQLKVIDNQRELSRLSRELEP
Chain of Ferritin light chain (Equus caballus) (P02791 2-175 limits assumed): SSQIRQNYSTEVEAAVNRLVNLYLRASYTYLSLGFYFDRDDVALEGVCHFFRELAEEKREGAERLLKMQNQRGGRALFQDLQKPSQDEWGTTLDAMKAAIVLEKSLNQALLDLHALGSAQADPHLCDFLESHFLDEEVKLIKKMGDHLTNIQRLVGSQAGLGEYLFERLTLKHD
Chain of Thyrotropin receptor (Homo sapiens) (P16473 whole entry, looked up): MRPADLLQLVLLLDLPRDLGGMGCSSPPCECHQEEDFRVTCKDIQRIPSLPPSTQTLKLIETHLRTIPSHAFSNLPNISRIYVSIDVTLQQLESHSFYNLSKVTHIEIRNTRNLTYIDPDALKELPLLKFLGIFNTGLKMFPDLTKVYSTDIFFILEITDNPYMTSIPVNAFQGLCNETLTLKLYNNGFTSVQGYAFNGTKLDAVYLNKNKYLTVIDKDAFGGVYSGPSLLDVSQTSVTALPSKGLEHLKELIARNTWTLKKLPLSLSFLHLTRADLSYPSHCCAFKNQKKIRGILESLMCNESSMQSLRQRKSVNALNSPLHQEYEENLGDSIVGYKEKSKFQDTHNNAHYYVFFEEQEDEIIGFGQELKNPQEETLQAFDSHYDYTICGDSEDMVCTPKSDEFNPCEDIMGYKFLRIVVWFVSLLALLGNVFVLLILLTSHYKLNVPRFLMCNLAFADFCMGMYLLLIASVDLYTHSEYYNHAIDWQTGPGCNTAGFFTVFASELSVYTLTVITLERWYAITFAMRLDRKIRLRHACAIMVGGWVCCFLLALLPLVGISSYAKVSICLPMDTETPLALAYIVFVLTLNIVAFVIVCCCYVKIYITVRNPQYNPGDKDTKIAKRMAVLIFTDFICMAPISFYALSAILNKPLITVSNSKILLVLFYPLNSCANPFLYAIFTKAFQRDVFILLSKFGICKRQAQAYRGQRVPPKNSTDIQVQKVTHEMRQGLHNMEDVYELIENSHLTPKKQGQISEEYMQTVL

Take `COc1cc(C)nc(N2CCCC(C(=O)Nc3cc(Cl)ccc3OC)C2)n1` (stereo not drawn): in experiment [1], the Potency result is “inactive”.
As to `Cc1c(C)c2c(c(C)c1O)CCC(C)(CN1CCN(c3cc(N4CCCC4)nc(N4CCCC4)n3)CC1)O2` (stereo not drawn), the Potency result in experiment [2] is “inactive”. Moreover, the call in experiment [3], in [11], in experiment [12], in experiment [17], in experiment [18] and in experiment [20] was inactive. For the same compound, the Potency in experiment [4] was 0.562 µM (active); in [5], 0.501 µM (active); in experiment [6] it was 0.891 µM (active); in [7], 0.501 µM (active); in [8], 1.26 µM (active); in experiment [9], 0.355 µM (active). Further, the Potency is 0.891 µM (active) in experiment [10]; 4.47 µM (active) in [13]; 1.65 µM (active) in [14]; 1.85 µM (active) in experiment [15]; 11.2 µM (active) in experiment [16]; 7.08 µM (active) in [21]. The activation in experiment [19] was -7.62%.
Consider `COc1ccc(-c2n[nH]c(C)c2-c2ccccc2OC)c(O)c1`, for which the Potency result in experiment [1] and in experiment [22] was “inactive” throughout.
